Reference: PMC5540273 (PLoS ONE, 2017)

What was measured:
Conditions in all cases: concentration: 1 μM, replicates: in singlicate; n = 1
STK36 = test system: STK36
STK39 = test system: STK39
SYK = test system: SYK
SgK110 = test system: SgK110
TAK1 = test system: T1, TAK1
T1 construct: gene MAP3K7

TAOK1 = test system: TAOK1
TAOK2 = test system: TAOK2
TAOK3 = test system: TAOK3
TBK1 = test system: TBK1
TEC = test system: TEC
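Further: KINOMEscan kinase panel screen.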

Row | SMILES | %Inh (STK36) | %Inh (STK39) | %Inh (SYK) | %Inh (SgK110) | %Inh (TAK1) | %Inh (TAOK1) | %Inh (TAOK2) | %Inh (TAOK3) | %Inh (TBK1) | %Inh (TEC)
1 | c1ccc(-c2cnc3nccnn23)cc1 [AH20685] | 0% | 0% | 26% | 0% | 0% | 0% | 0% | 0% | 0% | 0%
2 | COC(=O)Nc1nc2cc(Oc3ccc(NC(=O)Nc4cc(C(F)(F)F)ccc4F)cn3)ccc2[nH]1.Cl.Cl [GW681170] | 0% | 3% | 16% | 0% | 79% | 0% | 0% | 0% | 19% | 0%
3 | Cc1cccc(Nc2nc(N[C@H]3CCNC3)ncc2C(N)=O)c1.Cl [GSK2197149] | 10% | 9% | 81% | 0% | 90% | 39% | 0% | 5% | 18% | 0%
4 | Cn1cc(-c2[nH]c3cc(NC(=O)[C@H](N)C4CCCCC4)cc4c3c2C=NNC4=O)cn1 | 0% | 59% | 55% | 92.1% | 52% | 0% | 0% | 0% | 82% | 43%
5 | O=C(Nc1cccc(Oc2ccc3nc(NC(=O)C4CC4)cn3n2)c1)c1ccccc1C(F)(F)F | 4% | 11% | 0% | 0% | 0% | 0% | 34% | 0% | 39% | 5%
6 | CNC(=O)c1ccccc1Nc1nc(Nc2ccc(N3CCOCC3)cc2)ncc1Cl.Cl [GSK1576028] | 85% | 54% | 87% | 90.5% | 96.1% | 98.8% | 83% | 94.2% | 93.1% | 99%
7 | CCn1c(-c2nonc2N)nc2c(C#CC(C)(C)O)nc(OC[C@H](N)c3ccccc3)cc21 [GSK943949] | 0% | 5% | 2% | 0% | 18% | 64% | 27% | 3% | 0% | 0%
8 | O=C(Nc1cccc(-c2nn3ncccc3c2-c2ccnc(Nc3ccccc3)n2)c1)c1c(F)cccc1F [GSK198271] | 100% | 0% | 37% | 0% | 0% | 90% | 93.2% | 97.3% | 0% | 95.4%
9 | COc1ccc(Nc2nccc(N3CCC(NC(=O)Nc4cccc(OC)c4)C3)n2)cc1 (centres unmarked) [GSK1379742] | 0% | 5% | 25% | 0% | 0% | 0% | 0% | 0% | 6% | 1%
10 | O=C(O)C(F)(F)F.O=C(O)C(F)(F)F.O=c1[nH]ccc2nc(N[C@@H]3CCCNC3)nc(Nc3ccc(S(=O)(=O)N4CCOCC4)cc3)c12 [GSK2177277] | 26% | 90.6% | 93.1% | 95% | 99.9% | 99.8% | 82% | 99.5% | 90% | 38%
11 | COc1ccc(-c2coc3ccc(-c4nnc(SCc5ccc(OC)c(C(F)(F)F)c5)o4)cc23)cc1 | 29% | 0% | 0% | 4% | 0% | 0% | 0% | 0% | 11% | 18%
12 | Nc1n[nH]c2cnc(-c3ccccc3)cc12 [SB-642124] | 0% | 0% | 0% | 50% | 0% | 51% | 9% | 7% | 1% | 68%
13 | CN1CCN(CCCNc2nccc(-c3c(-c4ccc(F)cc4)nn4cc(C(F)(F)F)ccc34)n2)CC1 [GW621581] | 97.6% | 3% | 10% | 0% | 0% | 4% | 0% | 8% | 0% | 0%
14 | CN(c1ccc(NC(=O)Nc2cc(C(F)(F)F)ccc2F)cc1)c1ccnc(Nc2ccc(S(N)(=O)=O)cc2)n1 [GW809893] | 0% | 0% | 91.9% | 0% | 60% | 53% | 86% | 79% | 29% | 0%
15 | Cc1cccc(NC(=O)Nc2ccc(Oc3ncnc4ccn(C)c34)cc2)c1 | 0% | 0% | 0% | 0% | 0% | 0% | 20% | 0% | 6% | 0%
16 | COc1cccc(C(=O)Nc2cccc(Oc3ccc4nc(NC(=O)C5CC5)cn4n3)c2)c1 | 0% | 0% | 12% | 0% | 0% | 34% | 58% | 0% | 48% | 9%
17 | c1ccc(Oc2ccc(Nc3ccnc4cc(-c5ccc(CNCCN6CCOCC6)o5)ccc34)cc2)nc1 [GW567145] | 0% | 1% | 14% | 0% | 0% | 0% | 0% | 0% | 1% | 39%
18 | Cn1cc(-c2ccc3c(c2)CCN3C(=O)Cc2cccc(Cl)c2)c2c(N)ncnc21 [GSK2606590] | 0% | 9% | 38% | 0% | 42% | 0% | 0% | 0% | 27% | 4%
19 | Cc1ccc(S(=O)(=O)Nc2ccc(Nc3nccc(Nc4cccc5[nH]ncc45)n3)cc2)cc1 [GSK581271] | 0% | 1% | 31% | 0% | 0% | 0% | 0% | 0% | 9% | 9%
20 | COC(=O)Nc1nc2ccc(Oc3ccc(NC(=O)Nc4cc(C(F)(F)F)ccc4F)cc3)cc2n1C.Cl [GW692089] | 22% | 0% | 52% | 0% | 38% | 0% | 0% | 0% | 0% | 0%
21 | COc1cc(Nc2ncc3c(C)nc(-c4cc5ccccc5[nH]4)n3n2)cc(OC)c1OC [GW869516] | 6% | 0% | 53% | 0% | 48% | 0% | 0% | 0% | 58% | 0%
22 | O=C(NC1CCN(c2ccnc(Nc3ccc(F)cc3)n2)C1)c1cc2ccccc2s1 (centres unmarked) [GSK1379716] | 0% | 4% | 42% | 0% | 0% | 0% | 0% | 0% | 20% | 16%
23 | O=C(Nc1n[nH]c2cc(-c3ccoc3)ccc12)C1CC1 [SB-738481] | 13% | 1% | 2% | 0% | 2% | 65% | 27% | 15% | 15% | 0%
